In article PMC8384837, “Expanding the binding specificity for RNA recognition by a PUF domain” one finds binding signal data, which are given here for 10 sequences.

What all share (assay): yeast three-hybrid, YBZ-1, SC-Leu-His + 0.5 mM 3-AT, 4 days
Common to all, as to details: tags: N-Gal4 AD-HA kept; label: inside an RPR1-promoter hybrid RNA with tandem MS2 sites; ssRNA

Test [1] has as its target PUM1 PUF domain R3-LFC (Homo sapiens, UniProt Q14671 828-1176, C935L;R936F;Q939C). The procedure, abridged: (§1)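 The interaction score is the logarithmic change in variant frequency from input to selection. It uses log2, with a pseudocount of 1 for absent variants, and frequencies came from PCR-amplified, Illumina-sequenced repeat regions. The libraries were Pumilio-1 PUF domains randomized at the three base-contacting residues per repeat, co-expressed with matching RNA elements in strain YBZ-1 (LexA–MS2 coat fusion, HIS3 reporter). Plating lasted four days on SC-Leu (input) or SC-Leu-His + 0.5 mM 3-AT (selection).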

The target in test [2] is PUM1 PUF domain R4-GNL (Homo sapiens, UniProt Q14671 828-1176, N971G;H972N;Q975L). The method in brief:
as §1

For test [3], the target named is PUM1 PUF domain R4-PWK (Homo sapiens, UniProt Q14671 828-1176, N971P;H972W;Q975K). The procedure, abridged: as §1
The target of test [4] is PUM1 PUF domain R2-AFS (Homo sapiens, UniProt Q14671 828-1176, N899A;Y900F;Q903S). The procedure, abridged: as §1
In test [5] the target is PUM1 PUF domain R2-LFG (Homo sapiens, UniProt Q14671 828-1176, N899L;Y900F;Q903G). The procedure, abridged:
as §1

For test [6], the target named is PUM1 PUF domain R7-RGS (Homo sapiens, UniProt Q14671 828-1176, S1079R;N1080G;E1083S). The procedure, abridged:
as §1

In test [7] the target is PUM1 PUF domain R8-PYG (Homo sapiens, UniProt Q14671 828-1176, N1122P;Q1126G). The procedure, abridged: as §1
For test [8], the target named is PUM1 PUF domain R4-SMC (Homo sapiens, UniProt Q14671 828-1176, N971S;H972M;Q975C). The procedure, abridged:
as §1

The target in test [9] is PUM1 PUF domain R5-RFP (Homo sapiens, UniProt Q14671 828-1176, C1007R;R1008F;Q1011P). The procedure, abridged:
as §1

For test [10], the target named is PUM1 PUF domain R5-KKE (Homo sapiens, UniProt Q14671 828-1176, C1007K;R1008K;Q1011E). The method in brief: as §1

As to “GGCUAGAACUAGUGGAUCCCCCGGCGCCCGGCGGCUCGAGCCCGGGUAAGUGUAAGUAGUCUGCAUGCCGCCGGGCGCCAUGCCUGCAGGUCGACUCUAGAAAACAUG”, in [1], the binding signal was 5.61 log2 enrichment (interaction score).

With “GGCUAGAACUAGUGGAUCCCCCGGCGCCCGGCGGCUCGAGCCCGGGUAAGUGUACAUAGUCUGCAUGCCGCCGGGCGCCAUGCCUGCAGGUCGACUCUAGAAAACAUG”, the binding signal in test [2] is 1.04 log2 enrichment (interaction score); in test [3], 6.55 log2 enrichment (interaction score).

Take “GGCUAGAACUAGUGGAUCCCCCGGCGCCCGGCGGCUCGAGCCCGGGUAAGUGUAAAAAGUCUGCAUGCCGCCGGGCGCCAUGCCUGCAGGUCGACUCUAGAAAACAUG”: the binding signal is 3.67 log2 enrichment (interaction score) in test [4] and 3.76 log2 enrichment (interaction score) in [5].

Consider “GGCUAGAACUAGUGGAUCCCCCGGCGCCCGGCGGCUCGAGCCCGGGUAAGUUUAAAUAGUCUGCAUGCCGCCGGGCGCCAUGCCUGCAGGUCGACUCUAGAAAACAUG”, for which, in [6], the binding signal was 3.37 log2 enrichment (interaction score).

“GGCUAGAACUAGUGGAUCCCCCGGCGCCCGGCGGCUCGAGCCCGGGUAAGCGUAAAUAGUCUGCAUGCCGCCGGGCGCCAUGCCUGCAGGUCGACUCUAGAAAACAUG”: the binding signal in test [7] is 2.76 log2 enrichment (interaction score).

For “GGCUAGAACUAGUGGAUCCCCCGGCGCCCGGCGGCUCGAGCCCGGGUAAGUGUAUAUAGUCUGCAUGCCGCCGGGCGCCAUGCCUGCAGGUCGACUCUAGAAAACAUG”, the binding signal in test [8] was 2.83 log2 enrichment (interaction score); in [2], 3.47 log2 enrichment (interaction score); in [3], 6.97 log2 enrichment (interaction score).

In the case of “GGCUAGAACUAGUGGAUCCCCCGGCGCCCGGCGGCUCGAGCCCGGGUAAGUGUAAAUAGUCUGCAUGCCGCCGGGCGCCAUGCCUGCAGGUCGACUCUAGAAAACAUG”, the binding signal was 3.15 log2 enrichment (interaction score) in [8], 2.31 log2 enrichment (interaction score) in [9], 1.81 log2 enrichment (interaction score) in test [7] and 1.84 log2 enrichment (interaction score) in test [1].

In the case of “GGCUAGAACUAGUGGAUCCCCCGGCGCCCGGCGGCUCGAGCCCGGGUAAGUGUCAAUAGUCUGCAUGCCGCCGGGCGCCAUGCCUGCAGGUCGACUCUAGAAAACAUG”, the binding signal was 5.07 log2 enrichment (interaction score) in test [10] and 4.87 log2 enrichment (interaction score) in [9].

As for “GGCUAGAACUAGUGGAUCCCCCGGCGCCCGGCGGCUCGAGCCCGGGUAAGUGUAAAGAGUCUGCAUGCCGCCGGGCGCCAUGCCUGCAGGUCGACUCUAGAAAACAUG”, the binding signal in test [5] is 0.94 log2 enrichment (interaction score).

Consider “GGCUAGAACUAGUGGAUCCCCCGGCGCCCGGCGGCUCGAGCCCGGGUAAGUCUAAAUAGUCUGCAUGCCGCCGGGCGCCAUGCCUGCAGGUCGACUCUAGAAAACAUG”, for which the binding signal in test [6] was 1.66 log2 enrichment (interaction score).
